# Compounds with a hit are over-represented: about 8.1% of the library has one in this group of screens.
# KB-3-1 cytotox: qHTS assay for MDR1-selective chemotherapeutics: Primary screen using the parental adenocarcinoma cell KB-3-1. KB-3-1 viability, CellTiter-Glo ATP luminescence, 72 h. Potency, µM (top dose mostly 46.1 µM), most hits filed as cytotoxic. actives 1.4% (n = 400,000); also: % is scaled to controls: 0 for no effect and ±100 for the full control effect; nearly all actives have a fitted effect of over 60% in size
#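 Screening of KB-3-1 cells (DMEM, 10% FBS, phenol-red free) ran from lowest to highest compound concentration; after 72 h at 37 °C viability was read luminescently and curves fitted.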
# MCF10A rereplic: A quantitative high throughput screen for small molecules that induce DNA re-replication in MCF 10a normal breast cells. MCF 10A DNA re-replication, Hoechst nuclear intensity, 48 h. Potency, µM (doses to about 46.1 µM), without a hit: top-dose activity, positive = re-replication, hits mostly activators. actives 2.9% (n = 350,000); also: % of control where 0% means no effect; nearly all actives have a fitted effect of over 50% in size
# SW480 rereplic: A quantitative high throughput screen for small molecules that induce DNA re-replication in SW480 colon adenocarcinoma cells. SW480 DNA re-replication, Hoechst DNA content imaging, 48 h. Potency, µM (doses to about 46.1 µM), for inactives: at the highest dose re-replication activation, hits mostly activators. actives 1.8% (n = 340,000). AID 624297, 2012; also: % of control where 0% means no effect; nearly all actives have a fitted effect of over 55% in size
#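 Quantitative HTS format with DMSO vehicle controls; 48 hr drug incubation at 37 C, then 40 min Hoechst staining and scanning imager measurement at 405 nm excitation.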
# KB-V1 cytotox: qHTS assay for MDR1-selective chemotherapeutics: Primary screen using the drug-selected MDR subline cells KB-V1; actives 3.4% (n = 400,000); KB-V1 MDR cells viability, CellTiter-Glo, 72 h; Potency, µM (titrated, usually from 46.1 µM), usual class: cytotoxic; also: % is scaled to controls: 0 for no effect and ±100 for the full control effect; nearly all actives have a fitted effect of over 60% in size
#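 KB-V1 MDR subline cells in DMEM (phenol-red free, 10% FBS) exposed to compounds in qHTS concentration series for 72 h at 37 degrees C. Viability read by CellTiter-Glo luminescence; concentration-effect curves fitted after normalization and correction.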
# ELG1 DNA repair: qHTS screen for small molecules that inhibit ELG1-dependent DNA repair in human embryonic kidney (HEK293T) cells expressing luciferase-tagged ELG1; HEK293T ELG1-luciferase reporter, luminescence, 16 h; DNA damage induced by 5-fluorouridine; Potency, µM (series often up to 46.1 µM), inactives show top-dose activity change, negative = inhibition, hits mostly inhibitors; actives 2.3% (n = 330,000); also: % is scaled to controls: 0 for no effect and ±100 for the full control effect; nearly all actives have a fitted effect of over 55% in size
#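 5-Fluorouridine DNA damage + compound/DMSO, 2,000 cells/well, 16 h, 37 °C/5% CO2. ONE-Glo, 30 min RT, luminescence. Readout = decrease in reporter signal.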
# * hit, by the source's call; i = inactive; ? = inconclusive; . = no result given; [ ] = another dose, or the depositor's remark. Calls follow the shape of the dose curve; as a rule, active = well fitted curve in the direction sought with a large enough effect; inconclusive = small, poorly fitted or top-dose-only effect, or another doubt; inactive = no such curve, though single readings can be large; an effect the other way counts as inactive or inconclusive. Potency is read from the fitted curve at half-maximal effect.
SMILES,KB-3-1 cytotox,MCF10A rereplic,SW480 rereplic,KB-V1 cytotox,ELG1 DNA repair
COc1ccc(-c2cc(C(=O)NN)[nH]n2)cc1OC,i,?,?,i,13%
COc1ccccc1-c1ccc(/C=C2/C=C(CC(C)C)OC2=O)o1,i,?,-1%,i,-4%
O=C(C=Cc1ccccc1)c1ccc([N+](=O)[O-])cc1,i,160%,16µM*,i,.
Cn1c(=O)oc2cc(S(=O)(=O)Nc3cccc(C(=O)O)c3)ccc21,i,-2%,-11%,i,16%
CCCCCn1c(CN2CCN(CCO)CC2)nc2c1c(=O)n(C)c(=O)n2C,i,0%,-25%,i,4%
O=C(O)Cc1sc(Nc2ccccc2)nc1-c1ccccc1,i,.,.,i,.
Cc1nc(-c2ccc(Cl)cc2)sc1C1(C)CC(c2ccc(F)cc2)=NO1 (stereo not drawn),i,10µM*,-3%,i,?
CC(=O)c1ccc2c(c1)C1C=CCC1C(c1ccncc1)N2 (stereo not drawn),?,-9%,-2%,23µM*,?
Cc1ccc(CNC(=O)c2nn(C)c(C)c2[N+](=O)[O-])cc1,i,-72%,0.52µM*,i,-22%
CC1(C)OC(=O)C2=C(C[C@@H](CCc3ccccc3)O[C@@H]2c2ccc(Cl)cc2)O1,?,.,.,i,.
COc1ccc(NS(=O)(=O)c2cccc(NC(=O)C3=NN(c4ccccc4)C(=O)CC3)c2)cc1,?,7%,-4%,i,9.2µM*
CCCCN1C(C)=CC(=C2C(=O)c3ccccc3C2=O)C=C1C,i,?,0%,?,?
NCCNc1ccc(C(=O)N2c3ccccc3Sc3ccccc32)cc1[N+](=O)[O-],?,?,?,21µM*,3%
O=C(N/N=C/c1ccsc1)c1cc2ccccc2o1,i,-13%,1%,i,18%
Cc1ccc(S(=O)(=O)Nc2ccc(O)c3ccccc23)c(C)c1,i,21µM*,1%,i,16µM*
COc1ccccc1-n1c(CNC(=O)COc2ccccc2)n[nH]c1=S,i,-1%,-1%,i,14%
COc1ccccc1N(C)S(=O)(=O)c1ccc(C(=O)N2CCC2)cc1,i,11%,11%,?,17%
O=S(=O)(c1ccc(N2CCN(S(=O)(=O)c3ccccc3)CC2)nc1)N1CCCC1,i,5%,-3%,i,?
O=C(CN1c2cccc3cccc(c23)S1(=O)=O)N1CCN(c2ccccc2)CC1,i,9%,2%,9.2µM*,0%
O=C(O)c1ccccc1SCc1cn2cc(Br)ccc2n1,i,-2%,6%,i,?
Cc1ccc2c(c1)C(=O)C(=O)N2CCOc1ccccc1,?,19%,4.1µM*,?,10%
Cc1onc(-c2ccccc2)c1C(=O)N1CCCN2C(=O)c3ccccc3C21 (stereo not drawn),i,-4%,-8%,i,-22%
c1ccc(CCNc2nc(-c3ccccn3)nc3ccccc23)cc1,12µM*,11%,?,i,4.1µM*
CCOC(=O)c1ccc2ncc(C(=O)OCC)c(Nc3ccc(N4CCOCC4)cc3)c2c1,i,13%,?,i,10µM*
CCCCSC1(SCCCC)N=C(N)C2(C#N)C(c3ccccc3)NC(C)=C(C)C12C#N (stereo not drawn),i,6%,0%,i,-7%
SMILES,KB-3-1 cytotox,MCF10A rereplic,SW480 rereplic,KB-V1 cytotox,ELG1 DNA repair
COc1ccc(/C=C/C(=O)c2cc(F)ccc2OC(=O)c2ccccc2C)cc1OC,?,1.2µM*,1.2µM*,i,-10%
O=C(Cc1cccs1)Nc1nnc(-c2ccc(F)cc2)s1,i,-3%,-8%,i,?
Cc1[nH]c2ccccc2c1C(=O)CSc1nc2ccccc2[nH]1,i,?,?,21µM*,-26%
COc1ccc(-n2c(=O)cc(N3CCOCC3)[nH]c2=O)cc1,i,1%,-5%,i,8%
CC(C)COC(=O)N1CCCC1C(=O)O (stereo not drawn),i,6.5µM*,0.73µM*,i,?
CCn1c(Cn2nnc(-c3ccccc3)n2)nnc1SCC(=O)Nc1cccc(C)c1C,i,6%,-5%,?,?
O=C(NCc1ccco1)c1cc(-c2ccccc2)nn1CC1CC(c2cccc([N+](=O)[O-])c2)=NO1 (stereo not drawn),i,10%,2%,i,?
Cc1nc(NC(=O)c2ccccc2)sc1-c1csc(NCc2ccco2)n1,i,-4%,-2%,?,15µM*
CCc1cc2c(=O)c(-c3ccc4c(c3)OCCO4)c(C)oc2cc1OS(C)(=O)=O,?,?,?,?,23µM*
N#Cc1nc(-c2ccc(OCc3ccccc3)cc2)oc1NCCCn1ccnc1,?,-2%,-27%,23µM*,?
Fc1ccc(NC(=S)Nc2ccccc2OC(F)F)cc1Cl,?,?,.,16µM*,?
Cc1ccc(C(=O)NNC2=Nc3cccc4cccc2c34)cc1,?,6%,-4%,9.2µM*,-4%
COc1ccc(-c2noc(CN(C(=O)c3ccc4c(c3)OCO4)C(C)C)n2)cc1,i,0%,-6%,i,?
CC(O)CNc1nc2ccccc2n1CC(=O)N1CCN(Cc2ccccc2)CC1 (stereo not drawn),i,5%,-1%,?,4%
O=C(COc1ccc(-c2ccccc2)cc1)N1CCN(S(=O)(=O)Cc2ccccc2)CC1,3.7µM*,1%,?,4.6µM*,?
O=C(CC1Sc2ccc(C(F)(F)F)cc2NC1=O)Nc1ccc(Cl)c(C(F)(F)F)c1 (stereo not drawn),i,.,.,i,.
COc1cc2cc(C(c3nnnn3C3CCCCC3)N(C)C3CCCCC3)c(=O)[nH]c2cc1OC (stereo not drawn),21µM*,2%,14%,23µM*,?
O=C(CCC1CCCN(C(=O)c2ccccc2Cl)C1)N1CCN(c2ccccn2)CC1 (stereo not drawn),?,5%,2%,15µM*,?
COc1ccc(/C=C/C(=O)NC(=S)NNC(=O)c2c(-c3ccccc3)noc2C)cc1,?,-6%,6%,7.3µM*,1%
COc1ccc(C(=O)N2CCN(c3cccc(Cl)c3)CC2)c(OC)c1,15µM*,18µM*,?,?,-20%
